The list is not random: actives were taken first. Their share in the collection is about 1.9%.
Calb biofilm kill = clotrimazole potentiators killing Candida biofilms, primary screen, with clotrimazole, Alamar Blue; inhibition, % at 6 µM; C. albicans biofilm + clotrimazole; AID 834, 2007; 0.14% of 85,000 active;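 active means inhibition above 20%; inactive means inhibition below 20%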;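 further: preformed 24 hr biofilms exposed to compound for 48 hr; 0% = biofilm without compound and 100% = blank killed by clotrimazole plus chlorhexidine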
Measles CPE = compounds protecting cells from measles virus cytopathic effect, primary screen, measles RdRp inhibitor project, single point, MLSMR library, absorbance; Measles virus-infected cells, CPE protection; protection (pct of control), % at 4 µM; 1.5% of 140,000 active; AID 841, 2007; in the data active means protection mostly above about 24%, no sharp cut-off; inactive means mostly below about 26%
sEH act = soluble epoxide hydrolase activators, primary screen, biochemical, human sEH; Bifunctional epoxide hydrolase 2 (Homo sapiens), P34913; purified human sEH enzymatic activity, activator screen; activation, % at 2 µM; 0.04% of 91,000 active; in the data active means activation above about 37%
Target sequence (P34913 whole entry, looked up): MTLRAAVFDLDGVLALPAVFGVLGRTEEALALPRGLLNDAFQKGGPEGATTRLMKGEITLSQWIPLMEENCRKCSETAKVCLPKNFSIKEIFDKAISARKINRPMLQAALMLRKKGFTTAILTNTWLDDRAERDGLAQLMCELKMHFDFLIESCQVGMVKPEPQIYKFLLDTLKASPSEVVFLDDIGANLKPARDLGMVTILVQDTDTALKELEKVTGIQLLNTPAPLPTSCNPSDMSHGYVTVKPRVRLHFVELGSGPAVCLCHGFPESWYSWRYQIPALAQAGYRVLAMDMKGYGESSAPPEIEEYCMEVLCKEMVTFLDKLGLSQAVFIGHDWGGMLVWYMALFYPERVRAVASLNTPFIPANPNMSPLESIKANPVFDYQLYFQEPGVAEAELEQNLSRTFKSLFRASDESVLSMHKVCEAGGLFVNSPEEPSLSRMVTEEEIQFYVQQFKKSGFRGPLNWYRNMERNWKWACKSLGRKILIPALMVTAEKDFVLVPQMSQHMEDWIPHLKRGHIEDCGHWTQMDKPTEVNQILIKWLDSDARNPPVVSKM
cytoskel mod = modifiers of F-actin cytoskeleton organization, primary screen, imaging, HUVEC, phalloidin staining, high-content imaging. HUVEC TNFa F-actin phalloidin imaging. AID 836, 2007. 0.18% of 91,000 active. inhibition, % at 2 µM;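 active means inhibition above the batch mean plus 3 SD and confirmed as a hit by visual image inspection, cut at about 30% in these data, passing the limit was not always enough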
sEH inh = soluble epoxide hydrolase inhibitors, primary screen, biochemical, human sEH; inhibition, % at 2 µM; 0.34% of 91,000 active; AID 707, 2007; Bifunctional epoxide hydrolase 2 (Homo sapiens), P34913; recombinant human sEH enzymatic activity assay; in the data active means inhibition above about 80%
Numbers without * were called inactive; . = no result given.

SMILES	Calb biofilm kill	Measles CPE	sEH act	cytoskel mod	sEH inh
Cn1c(C(=O)NCc2ccccc2)cc2oc3ccccc3c21	4	73*	1	9	3
O=C(CSc1ccc2nnc(-c3ccccn3)n2n1)N1CCOCC1	46*	9	-6	-2	6
Cn1c(=O)[nH]c(=O)c2c1nc(N1CCCCCC1)n2CCN1CCCCCC1	10	39*	-4	21	2
CCOC(=O)Cn1c(S(=O)(=O)Cc2cccc(F)c2)nc(-c2ccccc2)c1-c1ccccc1	.	31*	-10	-9	9
O=c1c2ccccc2nnn1CSc1nnc2sc3ccccc3n12	4	41*	0	2	1
C/C(=N/NC(=O)c1ccc2nc[nH]c2c1)c1cccs1	.	12	.	.	.
Cc1nc2nc(-c3cccnc3)[nH]n2c(=O)c1C	6	16	4	-15	-1
CCCCCC(=O)NNC(=O)c1ccc(F)cc1	.	8	.	.	.
CN(C)CCN1C(=O)C(=O)/C(=C(/O)c2ccc(OCc3ccccc3)cc2)C1c1ccncc1 (stereo unspecified)	5	10	14	5	-14
O=C(CSc1cccc[n+]1[O-])Nc1cc2c(cc1Cl)C(=O)c1ccccc1C2=O	.	24*	.	.	.
CCOc1cc(/C=N/NC(N)=O)cc(Br)c1OCC(=O)Nc1cccc2ccccc12	.	45*	10	16	-9
COC(=O)c1ccccc1NC(=S)NC(=O)c1ccc2ccccc2c1	.	4	.	.	.
CCN(CCNC(=O)C1CCN(Cc2nc(-c3cccc(Cl)c3)oc2C)CC1)c1ccccc1	-3	.	-90	32	90*
Cc1ccc2nc(Cl)c(/C=N/NC(=O)[C@H]3C[C@@H]3c3ccccc3)cc2c1	.	10	.	.	.
COc1ccc(CCNC(=O)CN(C)S(=O)(=O)c2ccc(Br)s2)cc1OC	.	4	.	.	.
CC(C)(C)c1ccc(C2CC2C(=O)N/N=C\c2cc3ccccc3nc2Cl)cc1 (stereo unspecified)	.	51*	0	-24	5
COc1ccc(N2CCN(CCCn3c(=S)[nH]c4ncccc4c3=O)CC2)cc1	-2	25*	-1	-6	-1
C/C(=N\OC(=O)c1ccc(F)cc1)c1nccs1	.	13	1	4	-1
CCOC(=O)N1CCN(C(=O)CSc2nc3c(cnn3-c3ccc(C)cc3)c(=O)[nH]2)CC1	-3	.	.	.	.
N/C(=N\c1nc2c(c(=O)[nH]1)CCC2)Nc1ccccc1	.	48*	.	.	.
O=Nc1ccc(NOC(=O)c2ccccc2Br)cc1	.	28*	.	.	.
OCCCc1nc2n(n1)C(c1ccccc1)C=C(c1ccc(F)cc1)N2 (stereo unspecified)	8	6	-12	-18	15
O=C(O)CSc1nnc(-c2ccc3c(c2)OCO3)o1	5	4	-6	29	5
COc1ccc(C2(C(=O)NCc3ccco3)CCCC2)cc1OC	4	53*	12	7	-12
Cc1ccc(C(=O)Oc2cc(C)n(C)c(=O)c2)cc1	.	3	2	-4	0
SMILES	Calb biofilm kill	Measles CPE	sEH act	cytoskel mod	sEH inh
CCS(=O)(=O)N1Cc2ccccc2CC1C(=O)N1CCN(c2ccccc2)CC1 (stereo unspecified)	.	62*	2	16	1
Cc1cc(C2=NNC(=NC3CC3)SC2)c(C)n1-c1c(C)n(C)n(-c2ccccc2)c1=O	.	11	.	.	.
C=C(C)c1cccc(C(C)(C)NC(=O)Nc2ncccn2)c1	7	5	3	74*	-2
O=C(NCC1CCCC(CNC(=O)N2CCc3ccccc32)C1)N1CCc2ccccc21 (stereo unspecified)	.	7	-92	18	92*
CS(=O)(=O)N(Cc1ccc(C(=O)NCc2ccco2)cc1)c1ccccc1	0	34*	-19	-15	19
COc1ccc(CCNC(=O)CN(C)S(=O)(=O)c2cccs2)cc1OC	5	36*	-13	3	12
CC1(C)NC(=O)N(CC(O)COc2ccccc2C(=O)N2CCCCC2)C1=O (stereo unspecified)	5	44*	-2	45	2
C#CC[N+](C)(C)CCCCCCCCCC	.	28*	.	.	.
CC(C)(C)NC(=O)c1oc2ccccc2c1COc1ccccc1	.	15	.	.	.
Cc1ccc(NC(=O)c2ccc(C(C)(C)C)cc2)cc1[N+](=O)[O-]	.	7	.	.	.
Cc1cccc(NC(=S)N/N=C/c2c[nH]c3ccccc23)c1	.	7	.	.	.
Cc1ccc(N(C)C(=O)N2CCN(S(=O)(=O)c3ccc4ccccc4c3)CC2)cc1	.	6	-15	9	13
Cc1cc2cc(C=C(C#N)C#N)c(Cl)nc2cc1C	.	9	.	.	.
CC1CC/C(=N/Nc2ccccc2)C(=O)N1 (stereo unspecified)	.	9	.	.	.
CCOC(=O)CSc1cc(CS(=O)(=O)c2ccccc2)nc(-c2ccccc2)n1	.	8	3	-10	-4
O=C(Nc1ncc(S(=O)(=O)c2ccc([N+](=O)[O-])cc2)s1)c1ccc2ccccc2c1	.	19	.	.	.
OCCCc1nc2n(n1)C(c1cccs1)C=C(c1ccccc1)N2 (stereo unspecified)	5	64*	-5	1	2
CCCCNC(=O)C1C2C=CC3(CN(Cc4ccc(C)cc4)C(=O)C13)O2 (stereo unspecified)	9	4	.	16	.
N#Cc1ccc(C(=O)NCC(c2ccco2)N2CCCCC2)cc1 (stereo unspecified)	4	46*	-7	.	6
O=C(NCc1ccco1)C(c1ccccc1)N(Cc1ccccc1)C(=O)Cn1nnc2ccccc21 (stereo unspecified)	4	41*	-6	-8	11
Cc1cccc(C(C)(C)C)c1OCCn1ccnc1	-1	26*	21	-11	-23
CSc1ccccc1NC(=O)CO/N=C(\C)c1cc2ccccc2o1	.	10	.	.	.
CC(C)CN(CC(C)C)c1nnc(N)s1	8	28*	.	.	.
CCOC(=O)Cc1csc(/C(=N/O)C(N)=O)n1	11	33*	-12	-6	12
Cc1cc(C)n2ncnc2n1	2	6	-9	10	6
SMILES	Calb biofilm kill	Measles CPE	sEH act	cytoskel mod	sEH inh
Cc1ccc(-c2nc(C3CCCN(S(=O)(=O)c4ccc(C(F)(F)F)cc4)C3)no2)cc1 (stereo unspecified)	.	31*	.	.	.
Cc1ccccc1C(=O)NC1CCN(CC(=O)Nc2c(C)cccc2C)CC1	8	39*	4	8	-4
O=C(CCSc1ccc(Cl)cc1)NC1CCCCC1	.	6	-66	-4	66
O=C(c1ccc(CNS(=O)(=O)c2ccccc2)cc1)N1CCN(Cc2ccccc2)CC1	4	28*	8	.	-9
CC(=O)N1CCN(c2ccc(NC(=O)COc3ccc(Cl)cc3Cl)cc2)CC1	6	5	-90	-31	90*
Clc1ccc(-c2nnn(Cc3nc4ccccc4s3)n2)cc1	2	13	14	16	-12
CCCCNC(=O)C1=C(N)C(C(=O)Nc2ccc(C)c(S(=O)(=O)N3CCCCC3)c2)SC1=Nc1ccc(C)cc1C (stereo unspecified)	.	3	2	-8	-2
